{"source": "paper PMC5540273", "about": "(PLoS ONE, 2017);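 further: KINOMEscan kinase panel screen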", "data": [{"test_system": "ERBB2", "conditions": "concentration: 1 μM,replicates: in singlicate; n = 1", "units": {"%Inh": "%"}, "values": [{"compound": "Cl.Cl.NC[C@H](Cc1ccc(C(F)(F)F)cc1)NC(=O)c1cc(Br)c(-c2ccnc3[nH]ccc23)s1", "note": "[GSK1487252]", "%Inh": 9}, {"compound": "Nc1nc(Nc2ccccc2)cc(-c2ccc3c(N)n[nH]c3c2)n1", "note": "[GSK2225749]", "%Inh": 32}, {"compound": "CC(C)Nc1cc(-c2ccc3c(N)n[nH]c3c2)nc(N)n1", "note": "[GSK2221681]", "%Inh": 8}, {"compound": "CC(C)N1C(=O)Cc2cc(Nc3ncc(C(F)(F)F)c(NCc4cccc(S(C)(=O)=O)c4)n3)ccc21", "%Inh": 15}, {"compound": "Cl.Cl.NC[C@H](CC1CCCCC1)NC(=O)c1cc(Br)c(-c2ccnc3[nH]ccc23)s1", "note": "[GSK1581427]", "%Inh": 1}, {"compound": "CN(C)CC(O)COc1ccc(Nc2nccc(-c3cnn4nc(N5CCOCC5)ccc34)n2)cc1", "note": "(centres unmarked) [GW767488]", "%Inh": 5}, {"compound": "CCN(CC)CCOc1ccc(Nc2ncc3cc(-c4c(Cl)cccc4Cl)c(=O)n(C)c3n2)cc1", "note": "[SB-601273]", "%Inh": 92.8}, {"compound": "Cc1n[nH]c2ccc(-c3cc(OC[C@@H](N)Cc4ccccc4)cnc3-c3ccoc3)cc12.O=C(O)C(F)(F)F.O=C(O)C(F)(F)F", "note": "[GSK507358]", "%Inh": 77}, {"compound": "Cc1occc1-c1nc(N)c(OC[C@@H](N)Cc2c[nH]c3ccccc23)cc1-c1cc2c(C)n[nH]c2cn1", "note": "[GSK1660450]", "%Inh": 79}, {"compound": "C[C@@H]1CCN(C(=O)CC#N)C[C@@H]1N(C)c1ncnc2[nH]ccc12", "%Inh": 0}, {"compound": "Cl.Oc1cc(-c2nc(-c3ccccc3)[nH]c2-c2ccncc2)ccc1Cl", "note": "[SB-386023]", "%Inh": 0}, {"compound": "O=C(NCCCN1CCOC1=O)c1cnc(NCc2cc(Cl)ccc2Cl)nc1NC1CCCC1", "%Inh": 46}, {"compound": "Cc1cc(C(=O)Nc2ccc(Oc3ccc4nc(NC(=O)C5CC5)cn4n3)cc2)nn1-c1ccccc1", "%Inh": 19}, {"compound": "Cl.Cl.Nc1nc(-c2ccc3c(N)n[nH]c3c2)cc(N2CCCC(NC(=O)c3ccccc3)C2)n1", "note": "(centres unmarked) [GSK2286775]", "%Inh": 0}, {"compound": "CCN(CC)CCCCNc1ncc2cc(-c3c(Cl)cccc3Cl)c(NC(=O)NC(C)(C)C)nc2n1", "%Inh": 35}, {"compound": "Cc1ccc2c(-c3ccncc3)c(-c3ccc(F)cc3)nn2c1.Cl", "note": "[GW461484]", "%Inh": 21}, {"compound": "COc1ccc(C[C@@H](CN)NC(=O)c2cc(Br)c(-c3ccnc4[nH]ccc34)s2)cc1.Cl.Cl", "note": "[GSK1389063]", "%Inh": 25}, {"compound": "O=C(NCCNc1ccnc(NCc2ccc(F)cc2)n1)c1cc2ccccc2s1", "note": "[GSK1379944]", "%Inh": 13}, {"compound": "CN(C)CCOc1ccc(-c2cc(-c3c[nH]nc3-c3ccccn3)ccn2)cc1", "note": "[GW835314]", "%Inh": 0}, {"compound": "CNC(=O)c1ccccc1Sc1ccc2c(/C=C/c3ccccn3)n[nH]c2c1", "%Inh": 22}, {"compound": "NC(=O)c1cc(-c2ccccc2)cc2c(C3CCNCC3)c[nH]c12", "note": "[GSK301362]", "%Inh": 16}, {"compound": "CCn1c(-c2nonc2N)nc2c(C#CC(C)(C)O)nc(OCCN)cc21.Cl.Cl", "note": "[GSK902056]", "%Inh": 11}, {"compound": "C[C@H]1Oc2cc(cnc2N)-c2c(nn(C)c2C#N)CN(C)C(=O)c2ccc(F)cc21", "%Inh": 28}, {"compound": "C[C@@H](Oc1cc(-c2cnn(C3CCNCC3)c2)cnc1N)c1c(Cl)ccc(F)c1Cl", "%Inh": 7}, {"compound": "Cc1ccc(-n2nc(C(C)(C)C)cc2NC(=O)Nc2ccc(OCCN3CCOCC3)c3ccccc23)cc1", "note": "[GW839464]", "%Inh": 24}, {"compound": "Cc1cc2cn[nH]c2cc1-c1cccc2c(N)c(C(N)=O)nnc12", "%Inh": 14}]}]}
